Measurements taken from PubChem BioAssay (NCI).
Compounds without any hit were thinned out: in the full panel of roughly 83,000, 20% have a hit.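 Method: cells in 96-well plates; compound added at one concentration; 48 h incubation; percent growth measured; values under 10 scored active.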 A number with no mark means an inactive call. Activity calls are given as the source filed them.

tested on: MCF7 breast; test: NCI-60 one-dose screen, 48 h (100 = growth as untreated, 0 = no growth, -100 = all killed); settings: 10 µM unless noted

Row | Structure (SMILES) | growth
1 | O=C1Cc2c([nH]c3ccc([N+](=O)[O-])cc23)-c2ccccc2N1 | 8.43% (active)
2 | Cc1ccccc1CNc1ncnc2[nH]ncc12 | 104%
3 | COc1ccc(OC)c(Nc2nc(-c3c(C)nc4sccn34)cs2)c1 | 39.1%
4 | COc1cc2c(cc1OC)C(=O)OC2 | 105%
5 | CN=C1C=C/C(=N/N=c2/ccn(O)cc2C)C=C1C | 81%
6 | Cc1nc2ccc(Nc3nc(N4CCOCC4)nc(N4CCN(C)CC4)n3)cc2n1Cc1ccccc1 | 82.6%
7 | CC(C)=CCC[C@H](C)c1ccc(C)c2c1OCN(CCO)C2 | 83.9%
8 | COc1ccc(NC(=O)c2ccc(C(F)(F)F)nc2Nc2ccc(Cl)cc2C)cc1Cl | 9.61% (active)
9 | O=C(NCCNC(=O)c1cc(S(=O)(=O)NCCc2ccccc2)c(O)c(O)c1O)c1cc(S(=O)(=O)NCCc2ccccc2)c(O)c(O)c1O | 34.9%
10 | Cc1ccc(NC(=O)Cn2nncc2CN2C(=O)CSC2=O)cc1C | 92%
11 | Brc1ccccc1Cn1c(-c2cncs2)nc2ccccc21 | 98.9%
12 | COc1cccc(Cn2c(-c3nonc3NC(C)=O)nc3ccccc32)c1 | 47.4%
13 | CN1CCN(Cc2ccc(NC(=O)c3cccc(C#Cc4cnc(N)c5ncccc45)c3F)cc2C(F)(F)F)CC1 | -65.1% (active)
14 | O=C(Oc1c(Cl)c(Cl)c(Cl)c(Cl)c1Cl)C1CCCN1C(=O)OCc1ccccc1 (stereo unspecified) | 29.6%
15 | Clc1ccc(Nc2ncnc3c2sc2ncccc23)cc1 | 19.5%
16 | COc1ccc(/C=C/C(=O)c2ccc(NC(=O)CSc3nnc(-c4ccc(OC)cc4)n3-c3ccccc3)cc2)cc1 | 77.1%
17 | CCCCNCCC(O)c1cc2ccc(C(F)(F)F)cc2c2cc(C(F)(F)F)ccc12 (stereo unspecified) | -79.3% (active)
18 | Cc1ccc(N2C3c4ccccc4N(S(=O)(=O)c4ccc(C)cc4)C2c2ccccc2N3S(=O)(=O)c2ccc(C)cc2)cc1 | 88.5%
19 | Cc1ccc(C2CC(c3cccs3)=NN2c2ccc(S(N)(=O)=O)cc2)s1 (stereo unspecified) | 77.3%

Row | Structure (SMILES) | growth
20 | O=C(Nc1ccc(OS(=O)(=O)c2ccc(F)cc2)cc1)C12CC3CC(CC(C3)C1)C2 | 34%
21 | CCCCCc1c(C)[nH]c(/C=C2\N=C(c3ccc[nH]3)C=C2CC)c1C | -85.3% (active)
22 | CC(COC(=O)c1ccccc1)N1CC2CCC(C1)O2 (stereo unspecified) | 102%
23 | Cc1cc(C)c(C#N)c(SCC(=O)c2sc3c(C#N)c(C)cc(C)[n+]3c2[O-])n1 | 13.4%
24 | COc1ccc(-c2nc(-c3ccccc3OCc3ccccc3OC)nc(C)c2C(C)=O)cc1 | 83.8%
25 | COc1c(-c2cc(-c3ccc(C)o3)[nH]c(=O)n2)c(O)cc2occc12 | 28.1%
26 | Cc1cc(NC(=O)C2c3ccccc3C(=O)N(CC(C)C)C2c2cccs2)no1 (stereo unspecified) | 10.4%
27 | OC(c1cc2c(Cl)cc(Cl)cc2c2cc(C(F)(F)F)ccc12)C1CCCCN1 (stereo unspecified) | -75.7% (active)
28 | Cc1nc2ccc(Nc3nc(Cl)nc(N4CCOCC4)n3)cc2n1Cc1ccccc1 | 64.7%
29 | O=C(CS)OCC(COC(=O)CS)(COC(=O)CS)COC(=O)CS | 75.9%
30 | C=CCN(CCOC(=O)c1ccc([N+](=O)[O-])cc1)CCOC(=O)c1ccc([N+](=O)[O-])cc1 | 96.3%
31 | CCN1CCN(Cc2ccc(NC(=O)c3nc4ccc5[nH]ncc5c4c4c3CCCC4)cc2C(F)(F)F)CC1 | -71.4% (active)
32 | CN(C)c1ccc(N2Cc3ccccc3OC3=C2C(=O)c2c(O)ccc(O)c2C3=O)cn1 | -55% (active)
33 | CCCc1n(Cc2ccc3ccccc3n2)cc[n+]1Cc1ccc2ccccc2c1 | 2.91% (active)
34 | COc1cc(-c2csc(NC(=O)Nc3cccc(C(F)(F)F)c3)n2)cc(OC)c1OC | 35.5%
35 | COc1ccc2[nH]c(C(=O)OCc3ccc4c(Br)cc(Br)c(O)c4n3)cc2c1 | -36.8% (active)
36 | Cc1cc(C)cc(CCCCCCCCCCCCCCCCCC(=O)O)c1 | 96.1%
37 | CS(=O)(=O)Nc1cc(-c2cc3ncc(C#N)c(Nc4ccc(Oc5ccccc5)c(Cl)c4)c3s2)cnc1Cl | 26.5%
38 | CCn1c(CN2CCN(Cc3ccccc3)CC2)nc2cc(NC(=O)c3cccs3)ccc21 | -88.1% (active)

tested on: HCT-116 colon; test: as above; settings: 10 µM unless noted

Row | Structure (SMILES) | growth
39 | O=C1Cc2c([nH]c3ccc([N+](=O)[O-])cc23)-c2ccccc2N1 | 4.3% (active)
40 | Cc1ccccc1CNc1ncnc2[nH]ncc12 | 100%
41 | COc1ccc(OC)c(Nc2nc(-c3c(C)nc4sccn34)cs2)c1 | 84.6%
42 | COc1cc2c(cc1OC)C(=O)OC2 | 111%
43 | CN=C1C=C/C(=N/N=c2/ccn(O)cc2C)C=C1C | 90.9%
44 | Cc1nc2ccc(Nc3nc(N4CCOCC4)nc(N4CCN(C)CC4)n3)cc2n1Cc1ccccc1 | 71.3%
45 | CC(C)=CCC[C@H](C)c1ccc(C)c2c1OCN(CCO)C2 | 71.8%
46 | COc1ccc(NC(=O)c2ccc(C(F)(F)F)nc2Nc2ccc(Cl)cc2C)cc1Cl | 3.71% (active)
47 | O=C(NCCNC(=O)c1cc(S(=O)(=O)NCCc2ccccc2)c(O)c(O)c1O)c1cc(S(=O)(=O)NCCc2ccccc2)c(O)c(O)c1O | 33.5%
48 | Cc1ccc(NC(=O)Cn2nncc2CN2C(=O)CSC2=O)cc1C | 102%
49 | Brc1ccccc1Cn1c(-c2cncs2)nc2ccccc21 | 73.3%
50 | COc1cccc(Cn2c(-c3nonc3NC(C)=O)nc3ccccc32)c1 | 42.7%
51 | CN1CCN(Cc2ccc(NC(=O)c3cccc(C#Cc4cnc(N)c5ncccc45)c3F)cc2C(F)(F)F)CC1 | -67.5% (active)
52 | O=C(Oc1c(Cl)c(Cl)c(Cl)c(Cl)c1Cl)C1CCCN1C(=O)OCc1ccccc1 (stereo unspecified) | 15.9%
53 | Clc1ccc(Nc2ncnc3c2sc2ncccc23)cc1 | 28%
54 | COc1ccc(/C=C/C(=O)c2ccc(NC(=O)CSc3nnc(-c4ccc(OC)cc4)n3-c3ccccc3)cc2)cc1 | 4.27% (active)
55 | CCCCNCCC(O)c1cc2ccc(C(F)(F)F)cc2c2cc(C(F)(F)F)ccc12 (stereo unspecified) | -87.3% (active)
56 | Cc1ccc(N2C3c4ccccc4N(S(=O)(=O)c4ccc(C)cc4)C2c2ccccc2N3S(=O)(=O)c2ccc(C)cc2)cc1 | 121%
57 | Cc1ccc(C2CC(c3cccs3)=NN2c2ccc(S(N)(=O)=O)cc2)s1 (stereo unspecified) | 79.2%

Row | Structure (SMILES) | growth
58 | O=C(Nc1ccc(OS(=O)(=O)c2ccc(F)cc2)cc1)C12CC3CC(CC(C3)C1)C2 | 33.7%
59 | CCCCCc1c(C)[nH]c(/C=C2\N=C(c3ccc[nH]3)C=C2CC)c1C | -95.4% (active)
60 | CC(COC(=O)c1ccccc1)N1CC2CCC(C1)O2 (stereo unspecified) | 106%
61 | Cc1cc(C)c(C#N)c(SCC(=O)c2sc3c(C#N)c(C)cc(C)[n+]3c2[O-])n1 | 16.8%
62 | COc1ccc(-c2nc(-c3ccccc3OCc3ccccc3OC)nc(C)c2C(C)=O)cc1 | 66.4%
63 | COc1c(-c2cc(-c3ccc(C)o3)[nH]c(=O)n2)c(O)cc2occc12 | 42.8%
64 | Cc1cc(NC(=O)C2c3ccccc3C(=O)N(CC(C)C)C2c2cccs2)no1 (stereo unspecified) | 0.136% (active)
65 | OC(c1cc2c(Cl)cc(Cl)cc2c2cc(C(F)(F)F)ccc12)C1CCCCN1 (stereo unspecified) | -85.9% (active)
66 | Cc1nc2ccc(Nc3nc(Cl)nc(N4CCOCC4)n3)cc2n1Cc1ccccc1 | 81.2%
67 | O=C(CS)OCC(COC(=O)CS)(COC(=O)CS)COC(=O)CS | 79.6%
68 | C=CCN(CCOC(=O)c1ccc([N+](=O)[O-])cc1)CCOC(=O)c1ccc([N+](=O)[O-])cc1 | 96.2%
69 | CCN1CCN(Cc2ccc(NC(=O)c3nc4ccc5[nH]ncc5c4c4c3CCCC4)cc2C(F)(F)F)CC1 | -77.9% (active)
70 | CN(C)c1ccc(N2Cc3ccccc3OC3=C2C(=O)c2c(O)ccc(O)c2C3=O)cn1 | -86.8% (active)
71 | CCCc1n(Cc2ccc3ccccc3n2)cc[n+]1Cc1ccc2ccccc2c1 | 1.31% (active)
72 | COc1cc(-c2csc(NC(=O)Nc3cccc(C(F)(F)F)c3)n2)cc(OC)c1OC | 46.9%
73 | COc1ccc2[nH]c(C(=O)OCc3ccc4c(Br)cc(Br)c(O)c4n3)cc2c1 | -74.8% (active)
74 | Cc1cc(C)cc(CCCCCCCCCCCCCCCCCC(=O)O)c1 | 99.9%
75 | CS(=O)(=O)Nc1cc(-c2cc3ncc(C#N)c(Nc4ccc(Oc5ccccc5)c(Cl)c4)c3s2)cnc1Cl | 45.1%
76 | CCn1c(CN2CCN(Cc3ccccc3)CC2)nc2cc(NC(=O)c3cccs3)ccc21 | 0.264% (active)
